Here are results for 3 compounds from PubChem BioAssay (EPA / NIEHS).

What is called AC50 is the concentration giving half of the maximal activity seen.

Read-out in assay [1]: Cyclin Dependent Kinase Inhibitor 1A (CDKN1A), CDKN1A (gene 1026)
Kind of assay: LTEA_HepaRG_CDKN1A: Life Technologies and Expression Analysis (LTEA) Assay for Cyclin Dependent Kinase Inhibitor 1A (CDKN1A) using HepaRG (AID 2283450). The note with it: mRNA level, 48 h; actives raise or lower the signal. The essentials: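 Read-out is CDKN1A mRNA by TaqMan qRT-PCR, normalized to three housekeeping genes and fitted in both directions against the DMSO baseline. Human HepaRG cells were treated 48 h with test chemicals up to 100 uM in half-log steps, 0.5% DMSO.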

Read-out in assay [2]: Cyclin D1 (CCND1), CCND1 (gene 595)
Kind of assay: LTEA_HepaRG_CCND1: Life Technologies and Expression Analysis (LTEA) Assay for Cyclin D1 (CCND1) using HepaRG (AID 2283451). The note with it: mRNA level, 48 h; actives raise or lower the signal. The essentials:
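HepaRG plated 48 h, medium switched to serum-free induction medium, chemicals added in duplicate (top 100 uM, half-log steps, 0.5% DMSO) for 48 h, cells lysed, RNA measured by TaqMan qRT-PCR.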

Read-out in assay [3]: catalase (CAT), CAT (gene 847)
Kind of assay: LTEA_HepaRG_CAT: Life Technologies and Expression Analysis (LTEA) Assay for catalase (CAT) using HepaRG (AID 2283452).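 For AC50: TaqMan qRT-PCR signal normalized to ACTB GAPDH and POLR2A housekeeping genes.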 The settings on record: mRNA level, 48 h; actives raise or lower the signal. The essentials: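 Differentiated HepaRG cells in serum-free induction medium were dosed 48 h in duplicate, eight half-log concentrations from 100 uM in 0.5% DMSO. Transcript measured by TaqMan qRT-PCR, normalised to ACTB/GAPDH/POLR2A, fitted bidirectionally against DMSO.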

Read-out in assay [4]: flavin-containing dimethylaniline monooxygenases 3 (FMO3), FMO3 (gene 2328)
Kind of assay: LTEA_HepaRG_FMO3: Life Technologies and Expression Analysis (LTEA) Assay for flavin-containing dimethylaniline monooxygenases 3 (FMO3) using HepaRG (AID 2283453). The note with it: mRNA level, 48 h; actives raise or lower the signal. The essentials:
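FMO3 transcript quantified by TaqMan qRT-PCR against three housekeeping genes after 48 h chemical exposure of HepaRG cells. Eight-point half-log series, top 100 uM, 0.5% DMSO vehicle; phenobarbital 1mM induction control; up- or down-regulation fitted.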

Read-out in assay [5]: Cytochrome P450 (CYP1A1), CYP1A1 (gene 1543)
Kind of assay: LTEA_HepaRG_CYP1A1: Life Technologies and Expression Analysis (LTEA) Assay for Cytochrome P450 (CYP1A1) using HepaRG (AID 2283454). The note with it: mRNA level, 48 h; actives raise or lower the signal. The essentials: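 HepaRG, 48 h post-plating switched to serum-free induction medium; 8-pt conc-response (top 100 uM, half-log, 0.5% DMSO), duplicates, 48 h. Lysis in RLT, TaqMan qRT-PCR for CYP1A1; gain or loss vs DMSO.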

Read-out in assay [6]: CFLAR gene, CFLAR (gene 8837)
Kind of assay: LTEA_HepaRG_CFLAR: Life Technologies and Expression Analysis (LTEA) Assay for CFLAR gene using HepaRG (AID 2283455). The settings on record: mRNA level, 48 h; actives raise or lower the signal. The essentials:
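Gain- or loss-of-signal changes in CFLAR transcript were fitted bidirectionally relative to 0.5% DMSO. Cells (HepaRG, duplicate wells) were dosed for 48 h across eight half-log concentrations topping at 100 uM; quantitation by TaqMan qRT-PCR.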

Read-out in assay [7]: Forkhead box O1 (FOXO1), FOXO1 (gene 2308)
Kind of assay: LTEA_HepaRG_FOXO1: Life Technologies and Expression Analysis (LTEA) Assay for Forkhead box O1 (FOXO1) using HepaRG (AID 2283456). The settings on record: mRNA level, 48 h; actives raise or lower the signal. The essentials: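 Using one lot of HepaRG hepatic cells kept in 0.5% DMSO, the team applied test chemicals in duplicate, half-log dilutions from 100 uM, for 48 h. Expression, normalised to ACTB/GAPDH/POLR2A, was compared with vehicle in either direction.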

Read-out in assay [8]: growth arrest and DNA damage 45 (GADD45A), GADD45A (gene 1647)
Kind of assay: LTEA_HepaRG_GADD45A: Life Technologies and Expression Analysis (LTEA) Assay for growth arrest and DNA damage 45 (GADD45A) using HepaRG (AID 2283458). The settings on record: mRNA level, 48 h; actives raise or lower the signal. The essentials:
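Transcript induction or loss, quantified by TaqMan qRT-PCR against three housekeeping genes, is the read-out. HepaRG cells received chemicals for 48 h across eight half-log concentrations from 100 uM in 0.5% DMSO; gain and loss fitted relative to DMSO.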

Read-out in assay [9]: Forkhead box O3 (FOXO3), FOXO3 (gene 2309)
Kind of assay: LTEA_HepaRG_FOXO3: Life Technologies and Expression Analysis (LTEA) Assay for Forkhead box O3 (FOXO3) using HepaRG (AID 2283459). The note with it: mRNA level, 48 h; actives raise or lower the signal. The essentials:
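Gene-expression endpoint: FOXO3 transcript level by qRT-PCR in HepaRG cultures treated 48 h with chemicals up to 100 uM (half-log, 0.5% DMSO vehicle).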

Read-out in assay [10]: ABC Transporter (ABCB1), ABCB1 (gene 5243)
Kind of assay: LTEA_HepaRG_ABCB1: Life Technologies and Expression Analysis (LTEA) Assay for ABC Transporter (ABCB1) using HepaRG (AID 2283460). The note with it: mRNA level, 48 h; actives raise or lower the signal. The essentials:
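Human liver HepaRG line treated 48 h with up to 100 uM compound (eight half-log points, 0.5% DMSO); ABCB1 mRNA change fitted bidirectionally against DMSO controls.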

Read-out in assay [11]: growth arrest and DNA damage 45 (GADD45B), GADD45B (gene 4616)
Kind of assay: LTEA_HepaRG_GADD45B: Life Technologies and Expression Analysis (LTEA) Assay for growth arrest and DNA damage 45 (GADD45B) using HepaRG (AID 2283461). The note with it: mRNA level, 48 h; actives raise or lower the signal. The essentials: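 HepaRG, ~100,000 cells/well, 48 h plating; serum-free induction medium; cpd 100 uM top, half-log x8, 0.5% DMSO, duplicate, 48 h; lysis in RLT, RNA isolation, qRT-PCR; norm ACTB/GAPDH/POLR2A; bidirectional fit vs DMSO.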

Read-out in assay [12]: ABC Transporter (ABCC3), ABCC3 (gene 8714)
Kind of assay: LTEA_HepaRG_ABCC3: Life Technologies and Expression Analysis (LTEA) Assay for ABC Transporter (ABCC3) using HepaRG (AID 2283462). The note with it: mRNA level, 48 h; actives raise or lower the signal. The essentials:
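Human HepaRG, 48 h dosing, 8-pt half-log series from 100 uM, 0.5% DMSO vehicle, duplicates. ABCC3 mRNA by TaqMan qRT-PCR, housekeeping-normalized; bidirectional curve fit vs DMSO.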

Read-out in assay [13]: ABC Transporter (ABCB11), ABCB11 (gene 8647)
Kind of assay: LTEA_HepaRG_ABCB11: Life Technologies and Expression Analysis (LTEA) Assay for ABC Transporter (ABCB11) using HepaRG (AID 2283463). The note with it: mRNA level, 48 h; actives raise or lower the signal. The essentials: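 Using HepaRG cultures held in 0.5% DMSO, chemicals were tested at half-log dilutions from 100 uM for 48 h. Induction or suppression of ABCB11 mRNA, normalized to ACTB, GAPDH and POLR2A, was fitted bidirectionally against vehicle.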

Read-out in assay [14]: ABC Transporter (ABCC2), ABCC2 (gene 1244)
Kind of assay: LTEA_HepaRG_ABCC2: Life Technologies and Expression Analysis (LTEA) Assay for ABC Transporter (ABCC2) using HepaRG (AID 2283464). The settings on record: mRNA level, 48 h; actives raise or lower the signal. The essentials:
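HepaRG, 48 h post-plating; serum-free induction medium; cpd 8-pt, 100 uM top, half-log, 0.5% DMSO, duplicate, 48 h. Readout: ABCC2 mRNA by qRT-PCR, norm. ACTB/GAPDH/POLR2A. Bidirectional fit vs DMSO baseline.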

Read-out in assay [15]: Broad substrate specificity ATP-binding cassette transporter ABCG2 (Homo sapiens) (UniProt Q9UNQ0)
Kind of assay: LTEA_HepaRG_ABCG2: Life Technologies and Expression Analysis (LTEA) Assay for ABC Transporter (ABCG2) using HepaRG (AID 2283465). The note with it: mRNA level, 48 h; actives raise or lower the signal. The essentials:
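Gene expression of ABCG2 in HepaRG liver cells is quantified by qRT-PCR following 48 h exposure across an eight-point series topping at 100 uM. Values come from bidirectional fitting relative to DMSO vehicle.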

Read-out in assay [16]: ATP-citrate lyase (ACLY), ACLY (gene 47)
Kind of assay: LTEA_HepaRG_ACLY: Life Technologies and Expression Analysis (LTEA) Assay for ATP-citrate lyase (ACLY) using HepaRG (AID 2283466). The settings on record: mRNA level, 48 h; actives raise or lower the signal. The essentials: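 ACLY expression changes in human HepaRG liver cells are quantified by qRT-PCR after 48 h exposure to test chemicals (maximum 100 uM, half-log steps). Values are fitted in both directions relative to 0.5% DMSO vehicle.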

Read-out in assay [17]: Peroxisomal acyl-coenzyme A oxidase 1 (ACOX1) gene, ACOX1 (gene 51)
Kind of assay: LTEA_HepaRG_ACOX1: Life Technologies and Expression Analysis (LTEA) Assay for Peroxisomal acyl-coenzyme A oxidase 1 (ACOX1) gene using HepaRG (AID 2283467). The note with it: mRNA level, 48 h; actives raise or lower the signal. The essentials:
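Human HepaRG hepatic cultures, 48 h treatment with test chemicals up to 100 uM. ACOX1 expression read by qRT-PCR relative to 0.5% DMSO vehicle.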

Read-out in assay [18]: Alkaline Phosphatase, Placental (ALPP) gene, ALPP (gene 250)
Kind of assay: LTEA_HepaRG_ALPP: Life Technologies and Expression Analysis (LTEA) Assay for Alkaline Phosphatase, Placental (ALPP) gene using HepaRG (AID 2283468). The settings on record: mRNA level, 48 h; actives raise or lower the signal. The essentials: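 HepaRG, 48 h plating then 48 h dosing, serum-free induction medium, 0.5% DMSO. 8 conc, half-log, max 100 uM, duplicates. Endpoint: ALPP transcript by qRT-PCR, housekeeping-normalized; gain or loss fitted vs DMSO.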

The nature of assay [19]: CEETOX_H295R_TESTO: CeeTox H295R High-throughput Steroidogenesis Assay for Testosterone (TESTO) (AID 2283457). The note with it: actives raise or lower the signal. The essentials:
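H295R, passage ≤10, 48 h dosing; media extracted with MTBE → HPLC-MS/MS for testosterone; 7-pt standard curve sets LLOQ/ULOQ; bidirectional fit vs DMSO; MTT viability same wells.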

Read-out in assay [20]: Cyclin D2 (CCND2), CCND2 (gene 894)
Kind of assay: LTEA_HepaRG_CCND2: Life Technologies and Expression Analysis (LTEA) Assay for Cyclin D2 (CCND2) using HepaRG (AID 2283449).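 Note: CCND2 transcript measured by TaqMan qRT-PCR and normalised to three housekeeping genes.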 The settings on record: mRNA level, 48 h; actives raise or lower the signal. The essentials:
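In this HepaRG study, an eight-point concentration series (max 100 uM, 0.5% DMSO) is applied for 48 h. CCND2 mRNA change is derived by qRT-PCR normalised to ACTB, GAPDH and POLR2A.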

Active and inactive are the calls of the source. Rule for the calls: active = hit-call score of the fitted dose curve at least 0.9, where 1 is the maximum; inactive = score below 0.9.

Chain of Broad substrate specificity ATP-binding cassette transporter ABCG2 (Homo sapiens) (Q9UNQ0 whole entry, looked up): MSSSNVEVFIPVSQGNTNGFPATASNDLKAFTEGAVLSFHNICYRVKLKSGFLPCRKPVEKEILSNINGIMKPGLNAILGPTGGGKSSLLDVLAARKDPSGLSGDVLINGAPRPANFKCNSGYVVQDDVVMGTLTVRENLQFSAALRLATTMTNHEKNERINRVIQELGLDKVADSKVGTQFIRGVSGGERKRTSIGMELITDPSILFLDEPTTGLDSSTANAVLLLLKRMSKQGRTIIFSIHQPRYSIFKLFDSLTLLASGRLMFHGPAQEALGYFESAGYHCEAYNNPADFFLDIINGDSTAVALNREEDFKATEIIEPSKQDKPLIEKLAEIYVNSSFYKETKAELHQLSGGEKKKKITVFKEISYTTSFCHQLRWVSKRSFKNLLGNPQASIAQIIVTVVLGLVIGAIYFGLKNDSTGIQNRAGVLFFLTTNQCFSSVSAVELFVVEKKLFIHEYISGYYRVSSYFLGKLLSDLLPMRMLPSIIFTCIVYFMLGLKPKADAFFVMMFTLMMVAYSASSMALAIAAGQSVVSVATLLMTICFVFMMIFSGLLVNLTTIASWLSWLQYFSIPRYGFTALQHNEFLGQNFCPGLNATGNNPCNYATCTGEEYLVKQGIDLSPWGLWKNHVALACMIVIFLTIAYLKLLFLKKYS

In the case of `NCC1(Cc2noc(=O)[nH]2)CCCCC1`, the result in [1], in assay [2], in [3], in assay [4], in [6] and in assay [7] was inactive. The result in [8], in assay [9], in [10], in [11], in [12] and in assay [13] was inactive. Moreover, the result in assay [14], in [15], in assay [16], in assay [17] and in [18] was inactive. In addition, the AC50 in assay [5] is 73300 nM (active).

On to `Cc1cc(NC(=O)C(=O)O)cc(C)c1Oc1ccc(O)c2c1CCC2`, for which the outcome in [1], in assay [2], in assay [4], in assay [7], in assay [19] and in assay [8] was inactive. Besides, the compound was classed as inactive in assay [9], in assay [11], in [12], in assay [14], in [15] and in [16]. Further, the compound was classed as inactive in assay [17] and in [18]. Besides, the figures for the AC50 in assay [3], in assay [5] and in assay [13] were 303 nM (active), 2.6 nM (active) and 7.78 nM (active), respectively.

Take `Clc1cc(Cl)c(Cl)cc1Cl`: the result in assay [20], in [1], in assay [2], in assay [3], in assay [4] and in assay [7] was inactive. Besides, the outcome in assay [9], in [11], in assay [12], in [13], in assay [14] and in [15] was inactive. The result in assay [16], in assay [17] and in [18] was inactive. In addition, in assay [5], the AC50 is 50000 nM (active).
